This passage reports binding signal results from publication PMC7862700, “An all-to-all approach to the identification of sequence-specific readers for epigenetic DNA modifications on cytosine”.

What all share (assay): DAPPL (digital affinity profiling via proximity ligation, sequencing); 10 mM Tris-HCl pH 7.5, 50 mM NaCl, 1 mM DTT, 4% glycerol, room temperature, 30 min; GST-TFs on glutathione beads, 16-mer random dsDNA library, 0.1% formaldehyde crosslink after washing; high values mean tight binding
Common to all, as to settings: protein: recombinant; tags: N-terminal GST; dsDNA, one strand shown

The target in assay [1] is T1, ELK1 (Homo sapiens, UniProt P19419 1-428).
T1 sequence: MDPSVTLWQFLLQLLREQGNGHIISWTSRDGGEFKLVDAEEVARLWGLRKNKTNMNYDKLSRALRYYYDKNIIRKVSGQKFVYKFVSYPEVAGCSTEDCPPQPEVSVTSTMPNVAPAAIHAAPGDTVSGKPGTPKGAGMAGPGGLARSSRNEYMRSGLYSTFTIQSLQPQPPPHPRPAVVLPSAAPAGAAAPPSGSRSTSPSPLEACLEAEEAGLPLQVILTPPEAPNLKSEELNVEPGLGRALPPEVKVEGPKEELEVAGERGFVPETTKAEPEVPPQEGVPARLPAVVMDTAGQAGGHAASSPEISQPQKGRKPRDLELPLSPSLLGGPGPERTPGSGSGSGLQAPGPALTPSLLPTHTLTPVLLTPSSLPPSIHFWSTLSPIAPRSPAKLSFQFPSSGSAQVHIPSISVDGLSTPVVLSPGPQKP
The method in brief:
(§1)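 A tag-only sample was pooled with DNA-barcoded human transcription factors that had been expressed in yeast as GST fusions and captured on glutathione beads. The pools were incubated for 30 min at room temperature with 200 nmole of a random double-stranded 16-mer DNA library in Tris/NaCl/DTT/glycerol buffer, then washed, crosslinked with 0.1% formaldehyde, proximity-ligated (BsaI/T4 ligase, 1 h, 37 °C), PCR-amplified and sequenced on an Illumina NextSeq500. Binding signal is each hexamer's read frequency for a factor divided by its frequency for the tag-only sample.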

Assay [2] concerns the target T2, GABPA (Homo sapiens, UniProt Q06546 1-454).
T2 sequence: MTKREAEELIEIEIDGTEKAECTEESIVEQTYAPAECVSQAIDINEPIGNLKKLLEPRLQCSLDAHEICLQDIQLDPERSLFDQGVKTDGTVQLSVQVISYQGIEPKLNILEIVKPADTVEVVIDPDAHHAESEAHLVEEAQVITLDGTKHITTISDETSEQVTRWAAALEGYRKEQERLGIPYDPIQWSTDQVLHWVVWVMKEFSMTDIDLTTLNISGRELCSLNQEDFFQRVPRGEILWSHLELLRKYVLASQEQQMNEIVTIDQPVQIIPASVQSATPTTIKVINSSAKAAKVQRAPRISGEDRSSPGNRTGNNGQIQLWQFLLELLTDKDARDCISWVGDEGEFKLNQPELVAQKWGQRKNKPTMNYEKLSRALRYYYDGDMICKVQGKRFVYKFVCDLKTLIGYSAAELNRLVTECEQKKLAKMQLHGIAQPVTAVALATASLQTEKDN
The method in brief:
as §1

Assay [3] has as its target ELF1 (Homo sapiens, UniProt P32519 1-619). The method in brief: as §1
The target of assay [4] is T3, EHF (Homo sapiens, UniProt Q9NZC4 1-300).
T3 sequence: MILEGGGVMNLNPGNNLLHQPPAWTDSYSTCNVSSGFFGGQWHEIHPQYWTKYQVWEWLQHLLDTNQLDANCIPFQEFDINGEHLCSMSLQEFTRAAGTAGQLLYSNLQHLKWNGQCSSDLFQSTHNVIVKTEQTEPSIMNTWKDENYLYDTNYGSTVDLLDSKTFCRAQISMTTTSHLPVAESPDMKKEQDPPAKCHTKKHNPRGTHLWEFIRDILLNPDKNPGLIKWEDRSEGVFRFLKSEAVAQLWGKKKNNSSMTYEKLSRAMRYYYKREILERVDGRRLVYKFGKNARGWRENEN
The method in brief:
as §1

Assay [5] addresses SPIB (Homo sapiens, UniProt Q01892 1-262). The method in brief:
as §1

Assay [6] concerns the target ETV5 (Homo sapiens, UniProt P41161 1-510). The method in brief:
as §1

The target in assay [7] is T4, SPIC (Homo sapiens, UniProt Q8N5J4 1-248).
T4 sequence: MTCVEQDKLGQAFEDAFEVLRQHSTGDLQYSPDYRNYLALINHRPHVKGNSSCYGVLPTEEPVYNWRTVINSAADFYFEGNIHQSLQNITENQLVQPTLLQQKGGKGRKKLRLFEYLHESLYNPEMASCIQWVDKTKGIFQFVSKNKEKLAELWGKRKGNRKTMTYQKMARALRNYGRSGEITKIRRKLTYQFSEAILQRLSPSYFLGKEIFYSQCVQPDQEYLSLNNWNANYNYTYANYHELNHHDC
The method in brief:
as §1

Assay [8] addresses ELF4 (Homo sapiens, UniProt Q99607 1-663). The method in brief:
as §1

Assay [9] addresses T5, ELK4 (Homo sapiens, UniProt P28324-2 1-405).
T5 sequence: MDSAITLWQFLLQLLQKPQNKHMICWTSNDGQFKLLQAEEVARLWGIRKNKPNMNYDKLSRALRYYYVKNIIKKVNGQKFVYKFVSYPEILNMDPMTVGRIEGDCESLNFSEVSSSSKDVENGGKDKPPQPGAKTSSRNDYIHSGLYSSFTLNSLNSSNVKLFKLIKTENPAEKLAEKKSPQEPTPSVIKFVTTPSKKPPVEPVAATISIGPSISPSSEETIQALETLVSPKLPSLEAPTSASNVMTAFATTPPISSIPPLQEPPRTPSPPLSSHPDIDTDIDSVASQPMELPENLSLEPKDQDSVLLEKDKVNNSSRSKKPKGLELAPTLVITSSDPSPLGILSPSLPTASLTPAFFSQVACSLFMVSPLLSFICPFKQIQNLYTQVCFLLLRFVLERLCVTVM
The method in brief: as §1

The target of assay [10] is T6, ELF3 (Homo sapiens, UniProt P78545 1-371).
T6 sequence: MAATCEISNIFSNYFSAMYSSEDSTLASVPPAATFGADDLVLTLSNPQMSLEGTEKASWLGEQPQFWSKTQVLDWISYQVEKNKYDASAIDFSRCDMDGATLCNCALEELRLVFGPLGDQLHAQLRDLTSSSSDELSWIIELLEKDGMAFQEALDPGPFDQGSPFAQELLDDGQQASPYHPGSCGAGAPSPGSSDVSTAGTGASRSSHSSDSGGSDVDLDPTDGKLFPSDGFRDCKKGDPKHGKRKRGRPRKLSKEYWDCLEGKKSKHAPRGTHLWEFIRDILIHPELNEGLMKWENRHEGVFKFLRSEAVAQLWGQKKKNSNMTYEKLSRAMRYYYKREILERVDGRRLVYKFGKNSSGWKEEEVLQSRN
The method in brief:
as §1

Assay [11] concerns the target ETV1 (Homo sapiens, UniProt P50549 1-477). The method in brief: as §1
The target of assay [12] is T7, ETV3L (Homo sapiens, UniProt Q6ZN32 1-361).
T7 sequence: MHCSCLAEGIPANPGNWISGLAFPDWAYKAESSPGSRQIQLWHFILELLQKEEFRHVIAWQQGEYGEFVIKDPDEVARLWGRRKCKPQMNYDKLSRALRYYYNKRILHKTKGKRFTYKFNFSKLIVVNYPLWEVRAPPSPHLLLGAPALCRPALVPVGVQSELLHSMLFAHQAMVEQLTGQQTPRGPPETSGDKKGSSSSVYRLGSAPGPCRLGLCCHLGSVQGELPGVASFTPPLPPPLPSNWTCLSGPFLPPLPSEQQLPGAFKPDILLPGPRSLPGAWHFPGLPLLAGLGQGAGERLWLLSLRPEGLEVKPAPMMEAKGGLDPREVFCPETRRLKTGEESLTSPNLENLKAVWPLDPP
The method in brief:
as §1

The target in assay [13] is T8, ETS2 (Homo sapiens, UniProt P15036 1-469).
T8 sequence: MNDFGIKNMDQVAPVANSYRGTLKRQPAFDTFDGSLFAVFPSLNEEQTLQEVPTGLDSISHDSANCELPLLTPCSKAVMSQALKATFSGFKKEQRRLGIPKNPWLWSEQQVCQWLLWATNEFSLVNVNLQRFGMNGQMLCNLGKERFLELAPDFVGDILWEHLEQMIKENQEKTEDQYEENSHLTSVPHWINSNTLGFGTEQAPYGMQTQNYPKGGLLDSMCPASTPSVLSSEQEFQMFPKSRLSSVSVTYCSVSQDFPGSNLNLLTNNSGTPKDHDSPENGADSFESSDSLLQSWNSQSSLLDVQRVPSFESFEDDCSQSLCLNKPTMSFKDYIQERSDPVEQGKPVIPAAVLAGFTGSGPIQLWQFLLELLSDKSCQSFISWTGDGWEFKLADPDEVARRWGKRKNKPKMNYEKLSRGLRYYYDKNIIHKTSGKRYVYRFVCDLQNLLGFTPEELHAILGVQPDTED
The method in brief: as §1

Assay [14] deals with T9, SPDEF (Homo sapiens, UniProt O95238 1-335).
T9 sequence: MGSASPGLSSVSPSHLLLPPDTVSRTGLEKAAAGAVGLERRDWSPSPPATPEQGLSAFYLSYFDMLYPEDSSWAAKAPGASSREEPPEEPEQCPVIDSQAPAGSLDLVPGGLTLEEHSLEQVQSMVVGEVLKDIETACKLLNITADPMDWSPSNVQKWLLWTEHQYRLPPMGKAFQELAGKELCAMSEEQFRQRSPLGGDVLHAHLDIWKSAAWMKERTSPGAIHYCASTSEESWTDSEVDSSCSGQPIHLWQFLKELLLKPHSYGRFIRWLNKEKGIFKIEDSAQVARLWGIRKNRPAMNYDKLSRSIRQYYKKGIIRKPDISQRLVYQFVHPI
The method in brief:
as §1

Assay [15] has as its target T10, ETV7 (Homo sapiens, UniProt Q9Y603 1-341).
T10 sequence: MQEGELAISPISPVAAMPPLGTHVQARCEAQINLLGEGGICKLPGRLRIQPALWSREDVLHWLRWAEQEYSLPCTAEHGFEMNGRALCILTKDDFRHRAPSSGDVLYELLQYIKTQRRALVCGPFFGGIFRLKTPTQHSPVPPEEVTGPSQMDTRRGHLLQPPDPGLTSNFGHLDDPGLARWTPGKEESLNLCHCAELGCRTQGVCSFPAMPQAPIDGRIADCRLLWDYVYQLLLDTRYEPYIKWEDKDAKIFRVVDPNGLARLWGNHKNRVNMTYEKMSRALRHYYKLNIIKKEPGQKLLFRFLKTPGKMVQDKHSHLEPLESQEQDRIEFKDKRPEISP
The method in brief:
as §1

In assay [16] the target is T11, ETV3 (Homo sapiens, UniProt P41162-2 1-143).
T11 sequence: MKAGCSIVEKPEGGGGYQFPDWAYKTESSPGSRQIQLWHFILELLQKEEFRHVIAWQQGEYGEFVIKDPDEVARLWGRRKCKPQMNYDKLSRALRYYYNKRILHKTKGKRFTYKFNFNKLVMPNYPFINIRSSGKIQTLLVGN
The method in brief:
as §1

Assay [17] has as its target ETV6 (Homo sapiens, UniProt P41212 1-452). The method in brief: as §1

Sequence of ETV5 (P41161 whole entry): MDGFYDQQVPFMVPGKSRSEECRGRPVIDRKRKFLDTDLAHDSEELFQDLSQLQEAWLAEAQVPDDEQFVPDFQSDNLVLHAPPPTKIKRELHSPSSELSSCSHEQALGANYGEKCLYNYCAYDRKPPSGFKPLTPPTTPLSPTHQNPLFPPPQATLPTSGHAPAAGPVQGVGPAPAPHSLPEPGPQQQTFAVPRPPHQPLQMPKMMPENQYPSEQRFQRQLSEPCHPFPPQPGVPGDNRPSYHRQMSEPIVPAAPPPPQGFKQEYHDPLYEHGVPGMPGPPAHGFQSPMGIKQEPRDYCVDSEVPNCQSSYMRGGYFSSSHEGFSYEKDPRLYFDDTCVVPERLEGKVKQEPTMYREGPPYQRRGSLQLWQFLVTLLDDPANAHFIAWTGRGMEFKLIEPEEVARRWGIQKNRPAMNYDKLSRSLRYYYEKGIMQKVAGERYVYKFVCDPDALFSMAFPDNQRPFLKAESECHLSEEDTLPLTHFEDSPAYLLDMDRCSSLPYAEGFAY
Sequence of SPIB (Q01892 whole entry): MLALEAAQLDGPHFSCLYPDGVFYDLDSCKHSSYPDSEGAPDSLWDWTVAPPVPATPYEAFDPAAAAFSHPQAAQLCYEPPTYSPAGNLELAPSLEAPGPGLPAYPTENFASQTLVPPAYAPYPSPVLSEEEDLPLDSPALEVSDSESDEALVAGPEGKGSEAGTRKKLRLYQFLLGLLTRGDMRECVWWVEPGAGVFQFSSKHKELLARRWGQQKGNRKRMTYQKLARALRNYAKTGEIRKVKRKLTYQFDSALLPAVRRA
Sequence of ELF1 (P32519 whole entry): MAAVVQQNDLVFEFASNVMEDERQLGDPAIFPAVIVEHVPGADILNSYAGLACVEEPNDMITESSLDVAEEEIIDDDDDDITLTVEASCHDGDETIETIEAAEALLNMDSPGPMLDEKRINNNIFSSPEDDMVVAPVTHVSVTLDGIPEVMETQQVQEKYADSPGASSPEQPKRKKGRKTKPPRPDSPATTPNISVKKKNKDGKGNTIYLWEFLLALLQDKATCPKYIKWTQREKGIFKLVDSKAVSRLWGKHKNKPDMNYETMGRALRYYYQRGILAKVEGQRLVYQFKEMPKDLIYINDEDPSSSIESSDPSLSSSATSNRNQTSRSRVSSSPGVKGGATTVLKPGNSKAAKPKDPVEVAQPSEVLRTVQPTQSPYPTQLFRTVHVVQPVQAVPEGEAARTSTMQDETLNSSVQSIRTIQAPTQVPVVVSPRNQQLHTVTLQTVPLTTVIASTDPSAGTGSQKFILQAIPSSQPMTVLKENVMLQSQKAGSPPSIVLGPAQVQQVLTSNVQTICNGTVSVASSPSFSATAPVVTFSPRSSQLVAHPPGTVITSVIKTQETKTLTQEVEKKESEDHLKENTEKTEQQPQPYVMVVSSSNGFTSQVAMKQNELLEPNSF
Sequence of ETV1 (P50549 whole entry): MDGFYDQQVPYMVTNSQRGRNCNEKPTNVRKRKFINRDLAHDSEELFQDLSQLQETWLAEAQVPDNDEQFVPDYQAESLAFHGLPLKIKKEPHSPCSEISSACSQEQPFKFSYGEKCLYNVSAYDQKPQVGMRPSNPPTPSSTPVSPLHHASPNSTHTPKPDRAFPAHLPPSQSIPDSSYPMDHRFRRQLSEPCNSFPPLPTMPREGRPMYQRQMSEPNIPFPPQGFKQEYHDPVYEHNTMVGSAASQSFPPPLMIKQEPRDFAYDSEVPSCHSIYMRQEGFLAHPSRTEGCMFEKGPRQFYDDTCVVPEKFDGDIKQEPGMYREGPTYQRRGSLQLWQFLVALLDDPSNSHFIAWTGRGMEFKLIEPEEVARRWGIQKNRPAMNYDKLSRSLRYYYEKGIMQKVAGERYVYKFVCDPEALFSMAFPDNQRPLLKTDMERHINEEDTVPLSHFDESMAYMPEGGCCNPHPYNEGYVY
Sequence of ELF4 (Q99607 whole entry): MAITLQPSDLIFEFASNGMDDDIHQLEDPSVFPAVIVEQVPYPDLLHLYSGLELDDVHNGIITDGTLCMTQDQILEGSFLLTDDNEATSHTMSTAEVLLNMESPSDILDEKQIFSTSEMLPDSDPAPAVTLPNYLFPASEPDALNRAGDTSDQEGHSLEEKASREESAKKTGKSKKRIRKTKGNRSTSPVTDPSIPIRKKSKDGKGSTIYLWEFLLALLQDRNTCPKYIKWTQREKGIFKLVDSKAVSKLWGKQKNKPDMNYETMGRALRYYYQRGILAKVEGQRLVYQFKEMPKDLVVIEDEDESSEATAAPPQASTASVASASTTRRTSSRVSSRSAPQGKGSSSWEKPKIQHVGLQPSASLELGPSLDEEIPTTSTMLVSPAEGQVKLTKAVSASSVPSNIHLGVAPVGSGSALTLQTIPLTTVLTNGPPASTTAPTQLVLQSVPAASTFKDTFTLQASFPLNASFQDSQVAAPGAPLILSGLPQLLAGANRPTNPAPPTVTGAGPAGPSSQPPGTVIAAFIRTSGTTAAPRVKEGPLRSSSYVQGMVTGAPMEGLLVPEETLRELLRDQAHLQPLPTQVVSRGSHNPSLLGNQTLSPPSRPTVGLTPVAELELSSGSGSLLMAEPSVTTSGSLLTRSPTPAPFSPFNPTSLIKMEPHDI
Sequence of ETV6 (P41212 whole entry): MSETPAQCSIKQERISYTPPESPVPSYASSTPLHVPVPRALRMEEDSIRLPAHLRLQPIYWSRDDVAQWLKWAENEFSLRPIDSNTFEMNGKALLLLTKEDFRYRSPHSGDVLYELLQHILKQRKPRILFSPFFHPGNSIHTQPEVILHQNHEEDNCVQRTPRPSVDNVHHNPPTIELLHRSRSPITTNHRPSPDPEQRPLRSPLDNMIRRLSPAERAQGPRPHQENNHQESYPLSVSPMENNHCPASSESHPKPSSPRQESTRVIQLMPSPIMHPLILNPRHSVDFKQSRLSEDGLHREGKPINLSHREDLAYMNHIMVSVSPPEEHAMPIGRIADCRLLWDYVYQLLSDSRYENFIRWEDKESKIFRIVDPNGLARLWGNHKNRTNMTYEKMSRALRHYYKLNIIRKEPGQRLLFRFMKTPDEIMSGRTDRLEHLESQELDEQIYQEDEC

Turning to ACACGG, the binding signal was 1.03 fold enrichment (6-mer frequency, TF over GST control) in assay [1]; 1.05 fold enrichment (6-mer frequency, TF over GST control) in assay [2]; 1.06 fold enrichment (6-mer frequency, TF over GST control) in [3]; 1.05 fold enrichment (6-mer frequency, TF over GST control) in [4]; 1.1 fold enrichment (6-mer frequency, TF over GST control) in assay [5]; 1.04 fold enrichment (6-mer frequency, TF over GST control) in assay [6]. Also, the binding signal in [7] is 1.06 fold enrichment (6-mer frequency, TF over GST control); in assay [8], 1.05 fold enrichment (6-mer frequency, TF over GST control); in assay [9], 1.07 fold enrichment (6-mer frequency, TF over GST control); in [10], 1.06 fold enrichment (6-mer frequency, TF over GST control); in assay [11], 1.1 fold enrichment (6-mer frequency, TF over GST control); in assay [12], 1.06 fold enrichment (6-mer frequency, TF over GST control). The binding signal in [13] is 1.08 fold enrichment (6-mer frequency, TF over GST control); in [14] it was 1.17 fold enrichment (6-mer frequency, TF over GST control); in [15], 1.03 fold enrichment (6-mer frequency, TF over GST control); in assay [16], 1.13 fold enrichment (6-mer frequency, TF over GST control); in [17] it was 1.06 fold enrichment (6-mer frequency, TF over GST control).
